This note sets out measurements from PubChem BioAssay (Tox21).

Values without a mark were called inactive. Inconclusive results are not listed. The source made the active and inactive calls. Unless noted, the call rests on the fitted dose curve; in most records, active means well fitted curve in the direction sought with a large enough effect in the repeat runs; inconclusive means weak or mixed curves; inactive means no such curve, though single readings can be large; an effect the other way counts as inactive or inconclusive.

The nature of test [1]: qHTS assay to identify small molecule HDAC inhibitors - cell viability counter screen (AID 1259365). Further: series mostly up to about 92 µM; nearly all actives have a fitted effect of over 50% in size. Summed up:
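After overnight seeding at 1,500 cells per well, wild-type HCT-116 cultures took up compounds in DMSO for 2hr at 37 C. Viable cell content came from luminescence with CellTiter-Glo.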

The nature of test [2]: qHTS assay to identify small molecule agonists of the sonic hedgehog signaling (Shh) pathway - cell viability counter screen (AID 1259366). Further: nearly all actives have a fitted effect of over 50% in size. Further: potency means the concentration at half of the fitted maximal effect. The method, boiled down:
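Same-well cytotoxicity read. Gli1-Luc reporter 3T3 cells; compounds 24hr, 37C/5% CO2; CellTiter-Fluor fluorescence.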

The nature of test [3]: qHTS assay to identify small molecule antagonists of the sonic hedgehog signaling (Shh) pathway - cell viability counter screen (AID 1259367). Further: nearly all actives have a fitted effect of over 55% in size. Further: potency means the concentration at half of the fitted maximal effect. The method, boiled down:
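Cells: 3T3 Gli1-Luc, 2,000/well, 4 hr pre-incubation. Compounds in DMSO, then conditioned medium. Incubation 24 hr, 37C, 5% CO2. CellTiter-Fluor at 23 hr, 1 hr, fluorescence.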

A short description of test [4]: qHTS assay to identify small molecule agonists of the sonic hedgehog signaling (Shh) pathway (AID 1259368; calls by dose curve;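 further: NIH/3T3-derived 3T3Gli1-Luc cells carrying a stable Gli1-driven firefly luciferase reporter; series mostly up to about 92 µM; nearly all actives have a fitted effect of over 15% in size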). Summed up: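 3T3Gli1-Luc (NIH/3T3 clone, stable Gli1-Luc); 4 hr pre-incubation, then cpd in DMSO 24 hr, 37 C/5% CO2; luciferase reagent 30 min RT; luminescence.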
Test [5] is described as follows: qHTS assay to identify small molecule antagonists of the sonic hedgehog signaling (Shh) pathway (AID 1259369; calls by dose curve; further: nearly all actives have a fitted effect of over 45% in size). Summed up:
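3T3Gli1-Luc, conditioned-medium-stimulated, 24hr cpd, 37C/5% CO2; Gli1-driven firefly Luc luminescence after 30min RT with luciferase reagent. Cells plated 4hr before cpd.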

Test [6] addresses Estrogen receptor beta (Homo sapiens) (UniProt Q92731). Description: qHTS assay to identify small molecule agonists of the estrogen receptor beta (ER-beta) signaling pathway (AID 1259377; active means well fitted activation curve with a large enough effect in the signal ratio in the repeat runs, not every such curve was filed as active; the % refers to the signal ratio). The method, boiled down:
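Read-out: beta-lactamase FRET fluorescence. Cell line: ER-beta-UAS-bla HEK293T in 2% charcoal-stripped FBS. Exposure: 16 hr at 37C. Substrate step: 2 h at room temperature.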

For test [7] the target is unchanged. The experiment in a line: qHTS assay to identify small molecule antagonists of the estrogen receptor beta (ER-beta) signaling pathway (AID 1259378; active means well fitted inhibition curve with a large enough effect in the signal ratio in the repeat runs, not every such curve was filed as active; the % refers to the signal ratio). Summed up: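 Antagonist mode: compounds added to beta-lactamase reporter HEK293T ER-beta-UAS cells stimulated with E2 (1nM final), 16 hr at 37C. LiveBLAzer B/G FRET substrate, 2 hours room temperature, fluorescence read-out.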

A short description of test [8]: qHTS assay to identify small molecule agonists of the androgen receptor (AR) signaling pathway in the presence of an antagonist - cell viability counter screen (AID 1259379). Further: nearly all actives have a fitted effect of over 25% in size. Further: potency means the concentration at half of the fitted maximal effect. The method, boiled down:
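Cells: MDA-kb2 (MMTV-luc, AR and GR elements), 3,000/well, 5 hr settle. Added: nilutamide 3.0uM final, then compounds (15 conc.). Incubation: 16 hr, 37C, no CO2. Read-out: CellTiter-Fluor, 1 hr, fluorescence.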

The nature of test [9]: qHTS assay to identify small molecule agonists of the estrogen receptor beta (ER-beta) signaling pathway - cell viability counter screen (AID 1259380). Further: nearly all actives have a fitted effect of over 30% in size. Summed up: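 HEK293T ER-beta-UAS-bla; 2% CS-FBS; 6 hr pre-plate, 16 hr cpd at 37C/5% CO2; LiveBLAzer read first, then CellTiter-Glo 30 min RT, luminescence.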
Test [10] addresses Androgen receptor (Homo sapiens) (UniProt P10275). The experiment in a line: qHTS assay to identify small molecule agonists of the androgen receptor (AR) signaling pathway in the presence of an antagonist (AID 1259381; calls by dose curve; further: nearly all actives have a fitted effect of over 15% in size). Summed up: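 MDA-kb2 cells, 3,000/well, rested 5hr at 37C/0% CO2 → nilutamide 3.0uM final or buffer → compounds, 15 conc. → 16hr at 37C → ONE-Glo, 30min RT → luminescence.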

Chain of Androgen receptor (Homo sapiens) (P10275 whole entry, looked up): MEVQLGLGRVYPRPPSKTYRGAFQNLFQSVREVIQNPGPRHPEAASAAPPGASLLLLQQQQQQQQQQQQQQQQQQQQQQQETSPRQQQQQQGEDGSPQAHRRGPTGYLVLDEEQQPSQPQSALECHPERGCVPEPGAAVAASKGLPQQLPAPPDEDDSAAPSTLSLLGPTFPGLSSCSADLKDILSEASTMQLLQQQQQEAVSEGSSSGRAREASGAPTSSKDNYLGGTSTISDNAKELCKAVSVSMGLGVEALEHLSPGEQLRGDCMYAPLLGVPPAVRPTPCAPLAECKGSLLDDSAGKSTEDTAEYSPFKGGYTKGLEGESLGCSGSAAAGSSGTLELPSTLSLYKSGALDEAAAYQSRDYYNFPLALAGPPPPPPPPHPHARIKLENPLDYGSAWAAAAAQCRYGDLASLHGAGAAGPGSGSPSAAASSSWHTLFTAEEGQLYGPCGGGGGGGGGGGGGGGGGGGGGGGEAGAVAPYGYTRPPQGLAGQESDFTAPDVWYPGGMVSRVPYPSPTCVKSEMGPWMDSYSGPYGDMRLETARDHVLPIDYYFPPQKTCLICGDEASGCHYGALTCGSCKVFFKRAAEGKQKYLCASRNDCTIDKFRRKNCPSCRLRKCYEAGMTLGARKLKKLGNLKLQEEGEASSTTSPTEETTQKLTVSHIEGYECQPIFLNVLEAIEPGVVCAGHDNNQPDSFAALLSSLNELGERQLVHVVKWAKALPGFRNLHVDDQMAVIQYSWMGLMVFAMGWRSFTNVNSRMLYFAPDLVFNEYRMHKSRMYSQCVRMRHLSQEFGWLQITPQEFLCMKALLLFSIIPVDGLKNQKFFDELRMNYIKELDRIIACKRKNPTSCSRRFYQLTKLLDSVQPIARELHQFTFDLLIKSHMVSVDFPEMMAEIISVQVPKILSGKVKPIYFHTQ
Chain of Estrogen receptor beta (Homo sapiens) (Q92731 whole entry, looked up): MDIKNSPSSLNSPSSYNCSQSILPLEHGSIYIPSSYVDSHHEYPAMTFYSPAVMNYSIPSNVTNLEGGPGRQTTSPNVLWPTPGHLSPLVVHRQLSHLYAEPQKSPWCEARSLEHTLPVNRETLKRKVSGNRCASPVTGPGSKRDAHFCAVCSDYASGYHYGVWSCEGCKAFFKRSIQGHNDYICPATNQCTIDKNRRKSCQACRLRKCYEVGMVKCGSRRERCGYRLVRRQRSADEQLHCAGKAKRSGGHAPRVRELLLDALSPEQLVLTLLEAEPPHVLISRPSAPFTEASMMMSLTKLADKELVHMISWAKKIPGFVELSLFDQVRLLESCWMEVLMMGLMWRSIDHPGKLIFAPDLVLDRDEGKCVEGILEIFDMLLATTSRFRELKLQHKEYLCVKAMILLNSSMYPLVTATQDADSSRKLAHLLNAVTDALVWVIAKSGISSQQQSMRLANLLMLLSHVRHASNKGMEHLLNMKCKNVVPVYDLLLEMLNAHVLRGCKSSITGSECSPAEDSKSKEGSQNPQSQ

`c1ccc(CNc2ncnc3nc[nH]c23)cc1`: the compound was classed as inactive in test [1], in test [4], in [7] and in test [9]. The Potency result in test [2], in test [3], in test [5], in test [6] and in test [8] was “inactive” in each case.

As for `CO[Si](CCCS)(OC)OC`, the call in [1], in [4], in test [7] and in test [9] was inactive. The Potency result in test [2], in [3], in test [5], in test [6] and in test [8] was “inactive” in each case.

With `CC1=CC[C@H](CC=O)C1(C)C`, the result in test [1], in test [4], in [7] and in test [9] was inactive. For the same compound, the Potency result in test [2], in [3], in test [5], in test [6] and in [8] was “inactive” in each case.

Regarding `CC(C)(C)c1ccc(C=O)cc1`, the compound was classed as inactive in [1], in test [4], in [7] and in test [9]. In addition, the Potency result in test [2], in [3], in test [5], in test [6] and in [8] was “inactive” throughout.

Turning to `C/C=C(\C)C(=O)OCC/C=C\CC`, the outcome in test [1], in test [4], in test [7] and in [9] was inactive. Moreover, the Potency entry in test [2], in test [3], in [5], in test [6] and in [8] was “inactive” in each case.

Regarding `CC(C)CCCCCCOC(=O)C1CCCCC1C(=O)OCCCCCCC(C)C` (centres undefined), the call in [1], in test [4], in test [7] and in test [9] was inactive. Moreover, the Potency entry in test [2], in [3], in test [5], in [6] and in test [8] was “inactive” each time.

Regarding `CCCCCN(CCCOC)C(=O)C(CCC(=O)O)NC(=O)c1ccc(Cl)c(Cl)c1` (centres undefined), the result in test [1], in test [4], in test [7] and in test [9] was inactive. The Potency result in test [2], in test [3], in test [5], in [6] and in test [8] was “inactive” each time.

As for `C=C[C@@H](C)CCC=C(C)C`, the compound was classed as inactive in [1], in test [4], in [7] and in test [9]. The Potency entry in test [2], in test [3], in test [5], in test [6] and in [8] was “inactive” in each case.

With `C=CC(C)(O)CC/C=C(\C)CC` (centres undefined), the result in test [1], in test [4], in [7] and in test [9] was inactive. Besides, the Potency entry in test [2], in [3], in test [5], in test [6] and in [8] was “inactive” each time.

Consider `C1CCN2C[C@@H]3C[C@@H](CN4CCCC[C@@H]34)[C@H]2C1`, for which the compound was called inactive in [1], in test [4] and in test [7]. Further, the Potency result in test [2], in test [3], in [5], in test [6] and in [8] was “inactive” in each case.

As to `O=S(=O)(O)c1cc(O)ccc1O`, the outcome in test [1], in test [4] and in [9] was inactive. The Potency result in test [2], in test [3], in test [5], in test [6] and in test [8] was “inactive” throughout.

In the case of `CC(=O)Nc1ccc(C)cc1`, the compound was classed as inactive in test [1], in [4], in [7] and in test [9]. Further, the Potency entry in test [2], in test [3], in test [5], in test [6] and in test [8] was “inactive” throughout.

As for `O=C1c2ccccc2-c2ccccc21`, the call in test [1], in test [4], in test [7], in [9] and in [10] was inactive. Besides, the Potency entry in test [2], in test [3], in test [5], in test [6] and in test [8] was “inactive” in each case.

As to `CC(C)c1ccccc1O`, the outcome in [1], in test [4], in [7] and in test [9] was inactive. Besides, the Potency result in test [2], in test [3], in [5], in [6] and in test [8] was “inactive” each time.

`CNC(=O)NC`: the compound was classed as inactive in [1], in test [4], in test [7], in test [9] and in test [10]. The Potency result in test [2], in test [3], in test [5], in [6] and in [8] was “inactive” in each case.

For the compound `CCOC(=O)C(=O)c1csc(NC=O)n1`, the call in test [1], in test [4], in test [7] and in [9] was inactive. Also, the Potency result in [2], in test [3], in [5], in test [6] and in test [8] was “inactive” in each case.

As for `C=CCOc1c(Br)cc(C(C)(C)c2cc(Br)c(OCC=C)c(Br)c2)cc1Br`, the outcome in test [1], in test [4], in test [7] and in test [9] was inactive. The Potency entry in test [2], in test [3], in [5], in test [6] and in [8] was “inactive” in each case.

With `NS(=O)(=O)c1ccc(Cl)c(S(N)(=O)=O)c1`, the compound was classed as inactive in [1] and in test [4]. The Potency result in [2], in [3], in test [5], in test [6] and in test [8] was “inactive” throughout.

Consider `CC(C)=CC(C)(C)C`, for which the call in test [1], in test [4] and in test [9] was inactive. Moreover, the Potency entry in test [2], in test [3], in test [5], in test [6] and in [8] was “inactive” throughout.

As to `COCC(=O)Nc1c(I)c(C(=O)NCC(O)CO)c(I)c(C(=O)N(C)CC(O)CO)c1I` (centres undefined), the result in test [1], in test [4], in test [7], in [9] and in test [10] was inactive. The Potency entry in test [2], in [3], in test [5], in test [6] and in test [8] was “inactive” in each case.

As for `CCCCCCCCC(=O)OCC`, the result in test [1], in test [4], in [7] and in [9] was inactive. In addition, the Potency result in test [2], in test [3], in test [5], in test [6] and in test [8] was “inactive” in each case.

Turning to `CC(CC(=O)O)CC(C)(C)C` (centres undefined), the outcome in test [1], in test [4], in test [7] and in test [9] was inactive. For the same compound, the Potency entry in test [2], in test [3], in [5], in [6] and in test [8] was “inactive” each time.

As to `F[Si-2](F)(F)(F)(F)F`, the compound was classed as inactive in test [1], in test [4], in test [7] and in test [9]. Further, the Potency result in [2], in test [3], in test [5], in test [6] and in test [8] was “inactive” in each case.

With `Cc1cccc(Nc2ccncc2S(=O)(=O)NC(=O)NC(C)C)c1`, the outcome in test [1], in test [4], in test [7] and in test [9] was inactive. For the same compound, the Potency entry in test [2], in test [3], in test [5], in test [6] and in test [8] was “inactive” in each case.

As for `CC(=O)OC(C(=O)c1ccccc1)c1ccccc1` (centres undefined), the compound was called inactive in test [1], in test [4], in [7], in test [9] and in test [10]. Further, the Potency entry in test [2], in test [3], in test [5], in test [6] and in [8] was “inactive” each time.

Take `COc1cc([N+](=O)[O-])ccc1N`: the call in test [1], in [4], in test [7], in test [9] and in [10] was inactive. The Potency in [2] is 54.5 µM (active); in [3], 54.5 µM (active); in test [8], 34.4 µM (active). For the same compound, the Potency entry in test [5] and in [6] was “inactive” throughout.

Regarding `Nc1cc(C(=O)O)ccc1Cl`, the compound was classed as inactive in test [1], in test [4], in [7], in test [9] and in test [10]. Further, the Potency entry in [2], in [3], in test [5], in test [6] and in test [8] was “inactive” throughout.
